From the supplement of paper PMC6897291
Structures can show the parent of a compound that is named as a salt.

These compounds were tested on RIVA (assay: growth inhibition by drug plus 177Lu-lilotomab satetraxetan (1 - RLU/untreated control) (fraction); higher = stronger inhibition). Details: 100 nM; time (day): 3; 177Lu-lilotomab satetraxetan 0.5 ug/ml.
How it was run: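 Growth inhibition was calculated from RealTime-Glo RLU against untreated no-drug wells. Values equal 1 − RLU/mean of 48 untreated no-drug wells per plate, read daily from day 3 after 1 h at 37°C. RIVA and U-2932 cells, with or without 18 h pretreatment by a radiolabelled anti-CD37 antibody conjugate (~600 MBq/mg; 0.5 µg/ml RIVA, 1 µg/ml U-2932), were washed and plated at 3,000 cells/well on compound-printed plates at 10/100 nM (RIVA) or 10/1,000 nM (U-2932).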

| Structure (SMILES) | growth inhibition by drug plus 177Lu-lilotomab satetraxetan |
| --- | --- |
| Nc1nc2[nH]cc(CCc3ccc(C(=O)N[C@@H](CCC(=O)O)C(=O)O)cc3)c2c(=O)[nH]1 [Pemetrexed] | 0.325 |
| COc1cc2nccc(Oc3ccc(NC(=O)Nc4cc(C)on4)c(Cl)c3)c2cc1OC [Tivozanib (AV-951)] | 0.438 |
| CCC(=O)N1CCN(c2ccc(-n3c(=O)ccc4cnc5ccc(-c6cnc7ccccc7c6)cc5c43)cc2C(F)(F)F)CC1 [Torin 1] | 0.595 |
| COc1cccc2c1C(=O)c1c(O)c3c(c(O)c1C2=O)C[C@@](O)(C(=O)CO)C[C@@H]3O[C@H]1C[C@H](N)[C@@H](O)[C@H](C)O1 [Epirubicin Hydrochloride] | 0.887 |
| Clc1ccc(Nc2nnc(Cc3ccncc3)c3ccccc23)cc1 [Vatalanib dihydrochloride (PTK787)] | 0.328 |
| COc1cc2nccc(Oc3ccc(NC(=O)C4(C(=O)Nc5ccc(F)cc5)CC4)cc3)c2cc1OC [XL-184 free base (Cabozantinib)] | 0.445 |
| C[C@@H](O[C@H]1OCCN(Cc2n[nH]c(=O)[nH]2)[C@H]1c1ccc(F)cc1)c1cc(C(F)(F)F)cc(C(F)(F)F)c1 [Aprepitant (MK-0869)] | 0.319 |
| COc1cc2c(cc1O)CC[C@@H]1[C@@H]2CC[C@]2(C)[C@@H](O)CC[C@@H]12 [2-Methoxyestradiol] | 0.308 |
| CNCc1ccc(-c2[nH]c3cc(F)cc4c3c2CCNC4=O)cc1 | 0.507 |
| CC[C@@]1(O)C(=O)OCc2c1cc1n(c2=O)Cc2cc3c(CN(C)C)c(O)ccc3nc2-1 [Topotecan HCl] | 0.814 |
| Nc1cc(C(F)(F)F)c(-c2cc(N3CCOCC3)nc(N3CCOCC3)n2)cn1 | 0.33 |
| CC(C)(C)c1ccc(S(=O)(=O)/C=C/C#N)cc1 | 0.452 |
| C[C@]1(c2nc3c(C(N)=O)cccc3[nH]2)CCCN1 [ABT-888 (Veliparib)] | 0.307 |
| Cc1ccc(NC(=O)c2ccc(CN3CC[C@H](N(C)C)C3)c(C(F)(F)F)c2)cc1Nc1nccc(-c2cncnc2)n1 [Bafetinib (INNO-406)] | 0.392 |
| C[C@]12CC[C@@H]3c4ccc(O)cc4CC[C@H]3[C@@H]1CCC2=O [Estrone] | 0.271 |
| O=C(c1ccc(OCCN2CCCCC2)cc1)c1c(-c2ccc(O)cc2)sc2cc(O)ccc12 [Evista (Raloxifene Hydrochloride)] | 0.425 |
| CCN(CC)CCNC(=O)c1c(C)[nH]c(/C=C2\C(=O)Nc3ccc(F)cc32)c1C [Sunitinib Malate (Sutent)] | 0.257 |
| CCOc1ccc(Nc2nc(-c3c(C)nc4ccccn34)cs2)cc1 | 0.945 |
| C=CC(=O)N1CCC[C@@H](n2nc(-c3ccc(Oc4ccccc4)cc3)c3c(N)ncnc32)C1 | 0.872 |

| Structure (SMILES) | growth inhibition by drug plus 177Lu-lilotomab satetraxetan |
| --- | --- |
| CS(=O)(=O)c1cccc(CNc2nc(Nc3ccc4c(c3)CCC(=O)N4)ncc2C(F)(F)F)c1 | 0.206 |
| CC(NC(=O)c1ccccc1/N=C/c1c(O)ccc2ccccc12)c1ccccc1 (stereo not drawn) [Sirtinol] | 0.436 |
| CN(Cc1cnc2nc(N)nc(N)c2n1)c1ccc(C(=O)N[C@@H](CCC(=O)O)C(=O)O)cc1 [Abitrexate (Methotrexate)] | 0.452 |
| OCCn1cc(-c2cnc3nnn(Cc4ccc5ncccc5c4)c3n2)cn1 | 0.384 |
| COc1cc(Nc2ncc(F)c(Nc3ccc4c(n3)NC(=O)C(C)(C)O4)n2)cc(OC)c1OC [R406(free base)] | 0.471 |
| COc1cccc2c1C(=O)c1c(O)c3c(c(O)c1C2=O)C[C@@](O)(C(=O)CO)C[C@@H]3O[C@H]1C[C@H](N)[C@H](O)[C@H](C)O1 [Doxorubicin (Adriamycin)] | 0.869 |
| CN(NC(=O)CC(=O)NN(C)C(=S)c1ccccc1)C(=S)c1ccccc1 [Elesclomol] | 0.987 |
| CN(C)CCOc1ccc(/C(=C(/CCCl)c2ccccc2)c2ccccc2)cc1 [Toremifene Citrate (Fareston, Acapodene)] | 0.696 |
| CN1CCN(CCOc2cc(OC3CCOCC3)c3c(Nc4c(Cl)ccc5c4OCO5)ncnc3c2)CC1 [Saracatinib (AZD0530)] | 0.458 |
| CC(C)C[C@H](NC(=O)[C@H](Cc1ccccc1)NC(=O)c1cnccn1)B(O)O [Bortezomib (Velcade)] | 0.989 |
| Cn1cncc1[C@@](N)(c1ccc(Cl)cc1)c1ccc2c(c1)c(-c1cccc(Cl)c1)cc(=O)n2C [Tipifarnib (Zarnestra)] | 0.482 |
| COC(=O)c1ccc2c(C(=Nc3ccc(N(C)C(=O)CN4CCN(C)CC4)cc3)c3ccccc3)c(O)[nH]c2c1 [BIBF1120 (Vargatef)] | 0.251 |
| CC[C@@H]1/C=C(\C)C[C@H](C)C[C@H](OC)[C@H]2O[C@@](O)(C(=O)C(=O)N3CCCC[C@H]3C(=O)O[C@H](/C(C)=C/[C@@H]3CC[C@H](Cl)[C@H](OC)C3)[C@H](C)[C@@H](O)CC1=O)[C@H](C)C[C@@H]2OC [Pimecrolimus] | 0.634 |
| CN(C)CCOc1ccc(-c2nc(-c3ccncc3)c(-c3ccc4c(c3)CC/C4=N\O)[nH]2)cc1 | -0.0096 |
| COc1ccc(CCN2CCN(CCCc3ccccc3)CC2)cc1OC | 0.0167 |
| CNC(=O)c1cc(Oc2ccc(NC(=O)Nc3cc(C(C)(C)C)nn3-c3ccc4ncccc4c3)c(F)c2)ccn1 [DCC-2036 (Rebastinib)] | 0.486 |
| CCC(C)(C)C(=O)O[C@H]1C[C@@H](C)C=C2C=C[C@H](C)[C@H](CC[C@@H]3C[C@@H](O)CC(=O)O3)[C@H]21 [Simvastatin (Zocor)] | 0.469 |
| CCc1ccc(CCOc2ccc(CC3SC(=O)NC3=O)cc2)nc1 (stereo not drawn) [Pioglitazone (Actos)] | 0.416 |
| O=C(O)C(Cc1c[nH]c2ccccc12)N1C(=O)c2ccccc2C1=O (stereo not drawn) | 0.275 |
